This is a sample that favours compounds with a hit; in the whole collection about 3.7% have one here.
HTT ATP protect: protects HTT-Q103 PC12 cells, measured by ATP | PC12 HTT-Q103 induced, cytoprotection, ATP luminescence, 40 h | Potency, µM (series often up to 56.4 µM), inactives show cytoprotection (ATP increase), usual class: activators | hit rate 0.14% among 230,000; also: % of control where 0% means no effect; nearly all actives have a fitted effect of over 45% in size
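PC12 cells stably carrying ecdysone-inducible Htt exon 1 (Q103)–GFP were induced with 100 nM tebufenozide (final) alongside library compounds in a dose series. Cytoprotection was scored as retained ATP by ATPlite luminescence.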
Tau FP inhib: blocks human tau fibril formation measured by polarization | hit rate 0.39% among 280,000 | P10636 | Potency, µM (titrated, usually from 57.7 µM), for inactives: top-dose activity, negative = inhibition, hits mostly inhibitors | K18 P301L tau heparin fibrillization, Alexa594 FP, 6 h; also: % is scaled to controls: 0 for no effect and ±100 for the full control effect; nearly all actives have a fitted effect of over 55% in size
Target sequence (P10636 561-689 P618L limits assumed): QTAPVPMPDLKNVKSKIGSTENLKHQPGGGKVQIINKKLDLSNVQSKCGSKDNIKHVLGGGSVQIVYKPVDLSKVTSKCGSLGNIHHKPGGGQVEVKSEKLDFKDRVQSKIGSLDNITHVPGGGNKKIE
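Quantitative HTS format: compounds meet 15 uM recombinant K18 P301L tau and Alexa 594-tau tracer in 100 mM sodium acetate pH 7; 20 uM heparin triggers fibrillization at 37 C over 6 hr; FP gives the signal.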
Tau ThT inhib: blocks human tau fibril formation measured by thioflavin T; P10636; recombinant tau K18 P301L, heparin-induced fibrillization, ThT fluorescence; Potency, µM (doses to about 57.4 µM), without a hit: at the highest dose activity, negative = inhibition, hits mostly inhibitors; hit rate 2.1% among 270,000; AID 1460; also: % is scaled to controls: 0 for no effect and ±100 for the full control effect; nearly all actives have a fitted effect of over 55% in size
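K18 P301L tau (15 uM + 0.24 uM Alexa 594-tagged), heparin 20 uM, NaOAc pH 7, 6 h 37 C; ThT 30 uM, 1 h RT, ex 450/em 510 nm.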
HttQ103 aggreg: mutant huntingtin aggregation inhibition. PC12 HttQ103-GFP aggregates, Acumen cytometry, 40 h. Potency, µM (highest dose often 46.1 µM), for inactives: top-dose activity change, negative = inhibition, usual class: inhibitors. hit rate 1.1% among 220,000. AID 1688; also: % is scaled to controls: 0 for no effect and ±100 for the full control effect; nearly all actives have a fitted effect of over 60% in size
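Read-out: GFP aggregate count by laser scanning cytometer (488 nm excitation, 500-530 nm emission, 1–25 µm objects >6 SD above background). Cells: PC12, inducible HTTex1-Q103-GFP, 100 nM tebufenozide; compounds titrated.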
Tau fluor cs: counter-screen for tau fibril formation inhibitors | tau K18 P301L Alexa594 fluorescence, heparin fibrillization | Potency, µM (series often up to 57.7 µM), inactives show at the highest dose activity change, negative = decrease | hit rate 0.93% among 280,000; also: % is scaled to controls: 0 for no effect and ±100 for the full control effect; nearly all actives have a fitted effect of over 55% in size
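Human tau K18 P301L (15 uM unlabeled, 0.24 uM Alexa 594-labeled) in 100 mM sodium acetate pH 7 with 20 uM heparin, 6 hr at 37 C. ThT 30 uM added, 1 hr ambient; Alexa 594 FP and total fluorescence read at 555/632 nm.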
Active calls of the source: *; ? = inconclusive; / = no result shown; [ ] = remark or other dose. Calls follow the shape of the dose curve; as a rule, active = well fitted curve in the direction sought with a large enough effect; inconclusive = small, poorly fitted or top-dose-only effect, or another doubt; inactive = no such curve, though single readings can be large; an effect the other way counts as inactive or inconclusive. Potency is read from the fitted curve at half-maximal effect.

SMILES	HTT ATP protect	Tau FP inhib	Tau ThT inhib	HttQ103 aggreg	Tau fluor cs
O=C(Nc1ccc2c(c1)Cc1ccccc1-2)[C@@H]1[C@H](C(=O)O)[C@]2(Cl)C(Cl)=C(Cl)[C@@]1(Cl)C2(Cl)Cl	-4%[10 µM]	/	/	/	/
Cc1c(C(=O)N(C)C2CCCCC2)sc2nc3ccc(N)cc3n12	-85%	?	?	/	?
O=C(CN1c2ccccc2Sc2ccccc21)NNC(=O)Nc1ccc(Cl)c(Cl)c1	-10%[10 µM]	?	?	8%[9.22 µM]	5µM*[quencher]
COc1cc(C=Nc2cccc(C)c2)c(O)c([N+](=O)[O-])c1	12%[10 µM]	-4%	7.9µM*	-4%	-6%
CC1=NN(C(N)=S)C(=O)C1N=Nc1ccccc1 (stereo not given)	-11%	-1%	?	-4%	-5%
O=C(/C=C/c1cn(CC(O)CN2CCCCCC2)c2ccccc12)c1ccc(Br)cc1 (stereo not given)	/	-12%	22µM*	/	?
Cc1ccc(NC(=S)NNC(=S)Nc2cccc(C(F)(F)F)c2)cc1	4%[10 µM]	?	/	-23%[9.22 µM]	14µM*[quencher]
O=C(Nc1ccc(F)c(Cl)c1)N1CCC(CN2CCc3ccccc3C2)CC1	/	?	2%	/	-4%
CCc1ccc2c(Cl)c(C(=O)N/N=C/c3c[nH]c4ccccc34)sc2c1	-61%	?	10µM*	-17%	11µM*[quencher]
Cc1ccc(C2C(C#N)=C(N)SC(N)=C2C#N)o1	-13%	18µM*	14µM*	?	?
CN(C)CCN(Cc1ccccc1)S(=O)(=O)c1cccc2cccnc12	2%	/	/	/	/
COc1ccc(NC(=O)NCc2ccncc2)cc1	0%	0%	-7%	17%	-3%
O=C(Nc1ccccc1)Nc1csc2ccccc12	-14%[10 µM]	?	?	-5%[9.22 µM]	11µM*[quencher]
CCOc1ccc(OCC)c(NC(=O)c2ccc(CNc3c(N4CCOCC4)c(=O)c3=O)cc2)c1	3.2µM*	8%	-12%	?	-20%
Cc1ccc(Cl)cc1NC(=O)Cn1c(=O)c(CNc2ccccc2)cc2cc3c(cc21)OCCO3	/	-2%	?	/	?
CC1(C)CCCN(C(=O)c2ccc3c(c2NCCO)C(=O)c2ccccc2C3=O)C1	/	18%	14µM*	?	?
Cc1cccc(NC(=O)c2sc3nc(-c4cc5ccc(O)cc5oc4=O)[nH]c(=O)c3c2C)c1	/	-15%	3%	/	-18%
O=C(Nc1ccc2oc(-c3ccccc3)nc2c1)c1cccnc1	-11%	4%	-14%	-1%	-17%
COc1ccc2[nH]c(=O)c(C(c3nnnn3CC3CCCO3)N3CCc4ccccc4C3)cc2c1 (stereo not given)	-29%[10 µM]	-3%	-16%	-2%	-5%
CCOC(=O)C1OC1c1ccccc1 (stereo not given)	-7%	/	/	/	/
Nc1nc2c(c(=O)[nH]1)CN(CCCN1CCOCC1)CN2	9%[10 µM]	/	/	/	/
CC(=O)Nc1csc2ccccc12	2%[10 µM]	-1%	-4%	-1%[9.22 µM]	1%
Cc1ccc(-c2csc(N)n2)s1	-13%	?	32µM*	12%	-29%
C[C@@H](O)[C@@H]1C(=O)N2C(C(=O)O)=C([C@H]3CCCO3)S[C@H]12	19%	/	/	14%	/
CNS(=O)(=O)c1ccc(NC(=O)C2c3ccccc3Oc3ccccc32)cc1	/	-14%	14%	16%	1%
SMILES	HTT ATP protect	Tau FP inhib	Tau ThT inhib	HttQ103 aggreg	Tau fluor cs
CC(C)CCNC(=S)Nc1ccc([N+](=O)[O-])cc1	30%[0.074 µM]	?	-13%	20µM*	?
CCCCc1ccc(C(=O)Nc2ccc3nc(N4CCN(CC)CC4)cc(C)c3c2)cc1	/	-11%	?	/	?
CC(C)(C)c1cc[n+](C2=C([O-])c3ccccc3C(=O)/C2=N\S(=O)(=O)c2ccccc2)cc1	-14%[10 µM]	?	16µM*	-1%[9.22 µM]	?
O=C(Cc1cccc2ccccc12)Nc1ccc(OC(F)F)c(Cl)c1	23%[0.074 µM]	?	4%	-23%	?
Cc1ccc2cc3c(N)c(C(=O)N4CCOCC4)sc3nc2c1	-92%[10 µM]	4%	?	-5%	-14%
O=C1c2ccccc2-c2nc3ccccc3nc21	-26%	?	20µM*	-9%	?
O=C(Nc1ccc(Cl)cc1)c1cc(S(=O)(=O)N2CCOCC2)cs1	-48%	-12%	-8%	10µM*	?
O=[N+]([O-])c1ccc(C2Oc3ccccc3C3CC(c4ccccc4)=NN32)s1 (stereo not given)	9%[0.074 µM]	?	14µM*	-6%	14µM*[quencher]
COc1ccc(/C=N/NC(=O)c2ccc3ccccc3c2)cc1OS(=O)(=O)c1ccc(NC(C)=O)cc1	-99%	13µM*	8%	-4%	?
COc1ccc2nc(-n3c(O)c(C4=c5ccccc5=NC4=O)[nH]c3=S)sc2c1	2%[10 µM]	?	2.2µM*	7%	8.9µM*[quencher]
O=C(NC1CC1)c1cc2c(s1)-c1ccccc1OC2	-29%	-10%	?	6.3µM*	-19%
COc1ccccc1N(O)C1CC(=O)N(c2ccc(F)cc2)C1=O (stereo not given)	8%[10 µM]	?	14µM*	9%	16µM*[quencher]
CN(C)c1ccc(/C=C/c2ccc3ccccc3[n+]2C)cc1	-71%[10 µM]	11%	0.56µM*	2.5µM*	0.5µM*[fluorescent]
CC(=O)N/N=C/c1ccc([N+](=O)[O-])o1	-367%	/	/	32µM*	/
O=C1C2C3C=CC(C4CC34)C2C(=O)N1/N=C/c1ccc(-c2ccc([N+](=O)[O-])cc2)o1 (stereo not given)	-19%	-3%	?	14%	-22%
O=C(CCn1cnc2onc(-c3ccc(F)cc3)c2c1=O)Nc1ccc(F)c(Cl)c1	/	28µM*	18%	/	?
CC(C)=CCC1=C(O)c2ccccc2C(=O)C1=O	-80%	?	28µM*	/	?
Oc1ccc(-c2csc(Nc3ncccn3)n2)cc1	-130%	11%	?	13%	-28%
CCCC=O	-5%	/	/	/	/
CCCCCCCCCCCCCCCCCC(=O)NC[C@@H](COP(=O)([O-])OCC[N+](C)(C)C)OCC	-21%[1.9 µM]	/	/	/	/
N#Cc1cc2c(=O)n3ccccc3nc2n(-c2nnc(SCc3ccccc3Cl)s2)c1=O	/	-14%	-5%	/	?
O=C(Nc1ccccc1F)Nc1ccc([N+](=O)[O-])cc1Cl	27%[10 µM]	-18%	-25%	-9%[9.22 µM]	?
CCOc1cccc(C(=O)c2ccc(O)c(O)c2O)c1	-24%	?	22µM*	/	?

Screening results: PubChem, National Center for Advancing Translational Sciences (NCATS)
